# High-throughput results as filed in PubChem.
# The list is not random: actives were taken first. Their share in the collection is about 1.2%.
# NPR2 activator – human GC-B receptor activators, primary screen, HEK293 GC-B cells, cGMP TR-FRET, EC30 CNP; Atrial natriuretic peptide receptor 2 (Homo sapiens), P20594; AID 1920062, 2024; activation, % at 10 µM; 0.11% of 370,000 active; 0% at EC30 CNP, 100% saturating CNP;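 active = activation at 10 µM reaching about 35% in either raw or pattern-adjusted values, limit read from the data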
# Target sequence (P20594 whole entry, looked up): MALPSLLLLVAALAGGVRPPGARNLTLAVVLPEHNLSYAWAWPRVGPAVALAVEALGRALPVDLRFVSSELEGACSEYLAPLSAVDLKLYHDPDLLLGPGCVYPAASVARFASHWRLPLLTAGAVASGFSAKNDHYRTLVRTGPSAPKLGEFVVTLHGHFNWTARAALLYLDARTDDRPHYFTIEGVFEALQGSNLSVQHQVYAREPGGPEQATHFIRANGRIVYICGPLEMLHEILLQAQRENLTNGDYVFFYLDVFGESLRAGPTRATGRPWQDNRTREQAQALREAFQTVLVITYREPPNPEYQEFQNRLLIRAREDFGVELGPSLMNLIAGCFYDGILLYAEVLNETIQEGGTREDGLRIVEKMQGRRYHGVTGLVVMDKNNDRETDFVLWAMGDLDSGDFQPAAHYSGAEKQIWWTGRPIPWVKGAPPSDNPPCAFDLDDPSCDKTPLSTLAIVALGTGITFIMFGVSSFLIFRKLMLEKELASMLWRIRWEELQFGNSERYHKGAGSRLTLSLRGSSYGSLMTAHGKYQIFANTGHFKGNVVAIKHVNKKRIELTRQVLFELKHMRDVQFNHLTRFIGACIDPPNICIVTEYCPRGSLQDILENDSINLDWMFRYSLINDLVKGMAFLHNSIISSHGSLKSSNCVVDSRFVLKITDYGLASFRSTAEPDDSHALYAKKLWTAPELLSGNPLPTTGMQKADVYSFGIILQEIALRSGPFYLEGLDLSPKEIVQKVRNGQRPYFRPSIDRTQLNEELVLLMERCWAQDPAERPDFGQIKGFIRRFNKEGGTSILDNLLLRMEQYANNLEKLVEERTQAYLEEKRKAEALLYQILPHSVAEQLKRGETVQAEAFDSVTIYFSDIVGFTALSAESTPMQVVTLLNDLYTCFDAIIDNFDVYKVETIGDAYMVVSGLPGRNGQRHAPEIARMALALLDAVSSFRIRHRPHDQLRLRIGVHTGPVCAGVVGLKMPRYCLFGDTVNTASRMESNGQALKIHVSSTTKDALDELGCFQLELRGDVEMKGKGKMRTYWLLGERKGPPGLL
# PLC-gamma1 inh – PLC-gamma1 enzyme inhibitors, primary screen, biochemical, fluorescence, purified enzyme. 1-phosphatidylinositol 4,5-bisphosphate phosphodiesterase gamma-1 (Homo sapiens), P19174. fluorogenic substrate. inhibition, % at 12.2 µM. 0.84% of 370,000 active. AID 720700, 2013; in the data active = inhibition above about 9.5%
# GC-A act – GC-A stimulated cGMP production enhancers – HEK293 GC-A cells, cGMP TR-FRET, EC30 ANP, primary screen; Atrial natriuretic peptide receptor 1 (Homo sapiens), P16066; 0% at EC30 ANP, 100% saturating ANP; activation, % at 10 µM; 0.14% of 370,000 active; in the data active = activation above about 40%
# PLCb3 inh – human PLC-beta3 inhibitors, primary screen, biochemical, fluorescence | 1-phosphatidylinositol 4,5-bisphosphate phosphodiesterase beta-3 (Homo sapiens), Q01970 | Purified PLC-beta3, fluorogenic substrate | inhibition, % at 12.2 µM | AID 720704, 2013 | 0.18% of 370,000 active
# PLCgamma1 ctr – PLC-gamma1 enzyme inhibitors, counter-screen for PLC-beta3 inhibitor project, biochemical, fluorescence | inhibition, % at 12.3 µM | shares compounds with PLC-gamma1 inh | purified PLC-gamma1, fluorogenic substrate | 3.1% of 3,300 active; in the data active = inhibition above about 9.5%
# PLCb3 confirm – PLC-beta3 inhibitor confirmation, biochemical, fluorescence, purified enzyme; shares compounds with PLC-gamma1 inh; fluorogenic substrate fluorescence; inhibition, % at 12.3 µM; 1% of 3,300 active
# A number is an active result; n = inactive; x = no result given; ! = not confirmed by another sample. Rule as the data show it, unless noted: active = inhibition above about 11%; inactive = the rest.
SMILES,NPR2 activator,PLC-gamma1 inh,GC-A act,PLCb3 inh,PLCgamma1 ctr,PLCb3 confirm
CN(C)CCN(C)C1CN(Cc2ccccc2)S(=O)(=O)C1 (stereo not drawn),n,n,n,n,x,x
O=C(CN1CCN(S(=O)(=O)N2CCCCCC2)CC1)Nc1ccc(F)cc1,n,n,n,n,x,x
COc1ccc2c(OC)cc(=O)n(C)c2c1,n,12.8,n,n,n,n
COc1ccc(C2C(C(=O)NCc3cccnc3)c3ccccc3C(=O)N2C)cc1OC (stereo not drawn),x,n,x,n,x,x
Cc1ccc(NC(=O)CSCc2ccco2)cc1,n,n,n,n,x,x
CCc1cccc2c1NC1(CCCC1)CC2C (stereo not drawn),n,10,n,n,n,n
CCCN(CCC)C(=O)c1cc2c(=O)[nH]c3ccc(C)cc3c2s1,n,n,n,n,x,x
CCSc1cc(N2CCCC2)nc(-c2ccc(F)cc2)n1,n,n,n,11,n,n
COc1c(C)cc(C(=O)C2CCCN(C(=O)/C=C/c3ccccn3)C2)cc1C (stereo not drawn),n,11,n,11,n,n
O=S(=O)(c1ccc(F)cc1)N1CCN(c2nc(-c3cccnc3)nc3ccccc23)CC1,n,n,n,n,x,x
COc1c(C)cc(C(=O)C2CCCN(C(=O)c3cc(C)n(C)n3)C2)cc1C (stereo not drawn),n,n,n,n,x,x
CC(=O)Nc1cccc(NC(=O)c2cc3ccccc3o2)c1,n,9.7,n,n,n,n
CC(C)(C)C(=O)Nc1nc2c(c(=O)[nH]1)CCCC2,n,n,n,n,x,x
COc1cccc2c1C(=O)C=C(C)C2=O,n,n,n,n,x,x
COc1ccc(NC(=O)CCCN2C(=O)CCC2=O)cc1Cl,n,11.0,n,n,n,n
COC(=O)c1ccc(N2C(=O)C3CC=CC(C)C3C2=O)cc1 (stereo not drawn),n,10,n,n,n,n
O=C(Nc1cccc(S(=O)(=O)N2CCOCC2)c1)c1cn(-c2ccccc2)nc1-c1ccccc1,n,n,n,n,x,x
O=C(NC1CC1)C1=C[C@H](c2ccccc2)C[C@H](OCc2ccc(CO)cc2)O1,n,n,n,n,x,x
Nc1nc(NCc2ccco2)nc(NCCO)c1[N+](=O)[O-],n,n,n,n,x,x
Cc1csc(Nc2nc(N)c(C(=O)Nc3ccccc3)o2)n1,n,14,n,11,n,n
Cc1cccc(OCc2nc(-c3cccnc3)no2)c1,n,n,n,n,x,x
COc1ccc(C2SCC(=O)N2CCCN(C)C)cc1 (stereo not drawn),n,n,n,13,n,n
O=[N+]([O-])c1cc(/C=N/Nc2nc3ccccc3[nH]2)c(O)cc1O,n,48,n,n,x,x
O=C1NC[C@H](Cc2ccc(O)cc2)N(C[C@@H]2CCCN2C[C@H](Cc2ccc(O)cc2)N2C[C@H](Cc3ccccc3)N(CCc3ccccc3)C(=O)C2=O)C1=O,n,n,n,12,n,n
Cc1ccc(S(=O)(=O)Nc2ccc3c(c2)CCC3)cc1C,n,13,n,n,n,n
SMILES,NPR2 activator,PLC-gamma1 inh,GC-A act,PLCb3 inh,PLCgamma1 ctr,PLCb3 confirm
Cc1nn(-c2ccccc2)c(OC(=O)c2cccs2)c1S(=O)(=O)c1ccccc1,n,14.0,n,n,n,n
CCOc1ccccc1OCCCC(=O)Nc1nc2ccccc2[nH]1,n,n,n,13,n,n
Clc1ccc(Cn2ccc(-c3ccc4c(c3)OCO4)n2)cc1Cl,n,19,n,12,n,n
Cc1cccc(NC2=C(C#N)C(=O)NC3(CCCC3)S2)c1,n,n,n,n,x,x
Cc1ccc(OCC(=O)Nc2ccc(S(=O)(=O)N3CCCCC3)cc2)c([N+](=O)[O-])n1,n,n,n,n,x,x
COc1ccc(S(=O)(=O)NCC2CCCN(C(=O)C3CCCC3)C2)cc1 (stereo not drawn),n,n,n,n,x,x
C=CCC[C@@H](Cc1ccc(F)cc1)C(=O)OC[C@@H]1CCCN1C(=O)[C@@H](CC=C)CC(=O)N[C@@H](CO)Cc1ccccc1,n,11,n,n,n,n
NC(=O)c1ccc(NS(=O)(=O)c2ccc(Br)s2)cc1,n,9.7,n,n,n,n
